Where “and” joins values, the source holds several entries; their conditions need not be identical. Identical values can stand only once. Inconclusive results are not listed. Calls of active or inactive are those of the source. Unless noted, calls come from the whole dose curve; as a rule, active = well fitted curve in the direction sought with a large enough effect; inconclusive = small, poorly fitted or top-dose-only effect, or another doubt; inactive = no such curve, though single readings can be large; an effect the other way counts as inactive or inconclusive.
Columns and labels:
[1] = molecular target: Cytochrome P450 1A2 (Homo sapiens) (UniProt P05177); assay: p450-cyp1a2 (AID 410; calls by dose curve; note: potency is the fitted concentration of half-maximal effect;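 for activity change, negative = inhibition: -100% = full effect of reference inhibitor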)
Cytochrome P450 1A2 (Homo sapiens), sequence (P05177 whole entry, looked up): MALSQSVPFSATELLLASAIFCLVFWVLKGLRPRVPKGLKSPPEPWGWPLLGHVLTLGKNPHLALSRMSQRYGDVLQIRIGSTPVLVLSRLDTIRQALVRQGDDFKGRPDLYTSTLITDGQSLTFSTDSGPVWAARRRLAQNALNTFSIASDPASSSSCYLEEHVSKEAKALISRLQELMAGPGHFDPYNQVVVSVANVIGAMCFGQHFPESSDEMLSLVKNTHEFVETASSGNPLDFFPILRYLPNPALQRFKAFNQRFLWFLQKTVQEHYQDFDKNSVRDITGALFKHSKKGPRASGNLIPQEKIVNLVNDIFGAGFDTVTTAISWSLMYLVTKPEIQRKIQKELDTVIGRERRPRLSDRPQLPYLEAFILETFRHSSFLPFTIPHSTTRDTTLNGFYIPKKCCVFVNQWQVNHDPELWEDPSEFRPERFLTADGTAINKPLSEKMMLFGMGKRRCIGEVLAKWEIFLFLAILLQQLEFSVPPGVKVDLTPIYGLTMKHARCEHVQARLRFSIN
Method in brief: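 Read-out is luminescence from luciferin produced by CYP1A2 demethylation of Luciferin-ME (100uM, at Km). Detection reagent stopped the 60 min NADPH-dependent reaction; signals were normalized to 57 uM furafylline.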

[2] = molecular target: Glucocorticoid receptor (Homo sapiens) (UniProt P04150); assay: GR-GFP Redistribution (AID 450;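 active = compounds whose dose series gives a full or clear partial fitted curve of increased nuclear translocation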; note: potency is the fitted concentration of half-maximal effect); conditions: U2OS GR-GFP nuclear translocation, laser cytometry, 2 h
Glucocorticoid receptor (Homo sapiens), sequence (P04150 whole entry, looked up, the tested form may be a part): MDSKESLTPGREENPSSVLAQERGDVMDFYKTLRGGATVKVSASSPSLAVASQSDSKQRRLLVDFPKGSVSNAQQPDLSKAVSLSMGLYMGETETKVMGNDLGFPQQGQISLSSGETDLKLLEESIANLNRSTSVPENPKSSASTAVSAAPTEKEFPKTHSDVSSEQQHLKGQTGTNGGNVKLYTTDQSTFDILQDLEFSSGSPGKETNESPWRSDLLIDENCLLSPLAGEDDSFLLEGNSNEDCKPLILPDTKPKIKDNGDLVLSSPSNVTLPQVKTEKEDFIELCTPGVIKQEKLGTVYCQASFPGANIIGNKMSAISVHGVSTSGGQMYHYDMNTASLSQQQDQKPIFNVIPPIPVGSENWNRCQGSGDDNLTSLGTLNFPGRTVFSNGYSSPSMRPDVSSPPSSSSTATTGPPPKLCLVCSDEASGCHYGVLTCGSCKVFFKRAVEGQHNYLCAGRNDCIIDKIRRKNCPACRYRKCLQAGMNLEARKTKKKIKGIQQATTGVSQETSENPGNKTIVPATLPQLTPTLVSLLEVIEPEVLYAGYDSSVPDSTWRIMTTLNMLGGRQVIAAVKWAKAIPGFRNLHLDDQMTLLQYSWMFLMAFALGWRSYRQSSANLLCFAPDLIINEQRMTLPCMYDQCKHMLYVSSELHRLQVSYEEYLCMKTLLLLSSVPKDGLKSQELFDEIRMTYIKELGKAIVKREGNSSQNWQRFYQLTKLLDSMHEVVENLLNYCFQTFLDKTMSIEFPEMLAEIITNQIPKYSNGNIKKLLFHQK

[3] = molecular target: Mitogen-activated protein kinase 10 (Mus musculus) (UniProt Q61831); assay: JNK3 AlphaScreen Assay (AID 530; active = well fitted curve in either direction with a large enough effect, not every such curve was filed as active;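 note: kinase came from lysate of stimulated human HepG2 cells; signal reports phosphorylation of biotinylated GST-cJun 1-79 at Ser73 with 10 µM ATP; % is set by controls: 0 for no effect and ±100 for the full control effect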)
Method in brief: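 Kinase buffer: 20 mM Tris-HCl pH 7.6, 10 mM MgCl2, 1 mM DTT, 0.1 mM Na3VO4, 0.01% Tween-20; ATP 10 uM. Substrate biotin-GST-cJun(1-79), enzyme from activated HepG2 lysates. Detection by Ser73 phospho-antibody AlphaScreen.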

[4] = molecular target: 3',5'-cyclic-AMP phosphodiesterase 4B (Homo sapiens) (UniProt Q07343); assay: qHTS Assay for Inhibitors of PDE-IV (AID 607; active = well fitted activation curve with a large enough effect in the main read-out, with a control signal flat, not every such curve was filed as active; note: % of control where 0% means no effect)
3',5'-cyclic-AMP phosphodiesterase 4B (Homo sapiens), sequence (Q07343 whole entry, looked up): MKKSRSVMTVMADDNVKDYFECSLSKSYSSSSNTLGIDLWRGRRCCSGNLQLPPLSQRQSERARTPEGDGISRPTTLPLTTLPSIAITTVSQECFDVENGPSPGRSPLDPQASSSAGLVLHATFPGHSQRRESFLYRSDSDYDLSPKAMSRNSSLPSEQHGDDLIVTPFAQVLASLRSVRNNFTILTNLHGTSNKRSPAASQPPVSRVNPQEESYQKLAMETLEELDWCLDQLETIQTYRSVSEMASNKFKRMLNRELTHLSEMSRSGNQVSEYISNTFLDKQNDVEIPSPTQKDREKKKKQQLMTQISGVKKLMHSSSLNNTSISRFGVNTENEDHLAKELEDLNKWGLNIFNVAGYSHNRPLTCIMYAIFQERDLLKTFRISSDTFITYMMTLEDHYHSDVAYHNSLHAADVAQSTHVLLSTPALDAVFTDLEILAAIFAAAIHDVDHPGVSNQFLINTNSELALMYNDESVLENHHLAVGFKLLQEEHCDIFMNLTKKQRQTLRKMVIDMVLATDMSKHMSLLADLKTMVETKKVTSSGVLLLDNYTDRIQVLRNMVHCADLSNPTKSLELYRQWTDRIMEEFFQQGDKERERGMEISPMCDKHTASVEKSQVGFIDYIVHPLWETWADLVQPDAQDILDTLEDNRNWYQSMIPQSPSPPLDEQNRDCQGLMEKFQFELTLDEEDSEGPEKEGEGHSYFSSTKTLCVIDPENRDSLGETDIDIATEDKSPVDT
Method in brief: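 Cell-based read-out of cAMP via a modified cyclic nucleotide-gated channel and membrane potential dye (535/590 nm) in HEK293 cells expressing PDE4 endogenously. Compounds tested up to 22.9 uM final; 100 uM RO 20-1724 reference.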

[5] = qHTS Assay for Lipid Storage Modulators (AID 1519; calls by dose curve); conditions: Drosophila S3 cells, BODIPY lipid droplet/cell ratio, laser cytometry, cells loaded with oleic acid
Method in brief: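 Cells seeded at 5,000 per well were treated with compounds over a concentration series and loaded with oleic acid (400 uM, as added). Lipid droplet fluorescence (488 nm excitation, 500-530 nm channel) was read by laser-scanning cytometry and normalized to 20 uM Triacsin C.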

[6] = molecular target: Ubiquitin carboxyl-terminal hydrolase 1 (Homo sapiens) (UniProt O94782); assay: Inhibitors of USP1/UAF1: Pilot qHTS (AID 504865);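 note: rhodamine fluorescence freed from ubiquitin-rhodamine substrate followed over time; top concentration of the series differs between compounds; % is set by controls: 0 for no effect and ±100 for the full control effect; nearly all actives have a fitted effect of over 35% in size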
Ubiquitin carboxyl-terminal hydrolase 1 (Homo sapiens), sequence (O94782 whole entry, looked up): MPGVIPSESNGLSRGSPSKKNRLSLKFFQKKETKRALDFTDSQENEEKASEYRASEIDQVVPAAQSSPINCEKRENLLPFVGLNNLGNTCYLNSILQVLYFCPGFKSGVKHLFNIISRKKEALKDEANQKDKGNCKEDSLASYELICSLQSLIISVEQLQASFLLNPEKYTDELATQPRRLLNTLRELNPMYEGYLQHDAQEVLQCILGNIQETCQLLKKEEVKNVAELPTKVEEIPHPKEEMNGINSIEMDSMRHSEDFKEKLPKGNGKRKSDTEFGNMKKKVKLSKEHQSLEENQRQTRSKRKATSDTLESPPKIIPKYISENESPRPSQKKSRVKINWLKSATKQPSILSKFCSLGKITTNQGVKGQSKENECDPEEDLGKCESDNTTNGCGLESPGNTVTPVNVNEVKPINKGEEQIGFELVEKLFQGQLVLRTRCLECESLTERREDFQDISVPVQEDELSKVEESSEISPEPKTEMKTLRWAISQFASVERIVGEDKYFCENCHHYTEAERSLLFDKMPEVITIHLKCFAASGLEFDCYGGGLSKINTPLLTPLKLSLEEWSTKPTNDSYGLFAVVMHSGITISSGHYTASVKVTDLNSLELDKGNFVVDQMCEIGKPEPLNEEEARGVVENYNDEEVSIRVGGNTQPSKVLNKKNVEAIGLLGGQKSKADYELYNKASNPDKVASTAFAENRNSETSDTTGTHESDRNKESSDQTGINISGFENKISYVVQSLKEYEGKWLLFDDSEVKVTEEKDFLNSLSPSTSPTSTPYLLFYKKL
Method in brief: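 Enzyme-free wells gave the negative control, while test wells held 1nM USP1/UAF1 preincubated with compound for 15 min at room temperature. Ub-Rho at 150nM final started the reaction, and fluorescence at 480/540 nm was recorded kinetically.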

[7] = molecular target: DNA dC->dU-editing enzyme APOBEC-3G (Homo sapiens) (UniProt Q9HC16); assay: qHTS for inhibitors of Vif-A3G interactions: Validation (AID 588379); note: 0% is about no effect
DNA dC->dU-editing enzyme APOBEC-3G (Homo sapiens), sequence (Q9HC16 whole entry, looked up): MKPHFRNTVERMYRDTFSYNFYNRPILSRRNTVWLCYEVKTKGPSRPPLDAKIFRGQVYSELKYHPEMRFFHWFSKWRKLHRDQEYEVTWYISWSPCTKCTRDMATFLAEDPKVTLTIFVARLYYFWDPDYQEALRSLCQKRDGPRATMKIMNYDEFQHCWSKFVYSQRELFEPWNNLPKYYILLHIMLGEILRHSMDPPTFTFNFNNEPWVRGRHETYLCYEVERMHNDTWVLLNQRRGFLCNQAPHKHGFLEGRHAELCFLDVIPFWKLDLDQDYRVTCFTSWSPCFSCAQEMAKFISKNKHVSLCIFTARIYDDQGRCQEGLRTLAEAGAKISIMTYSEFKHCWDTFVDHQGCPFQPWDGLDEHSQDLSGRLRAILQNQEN
Method in brief: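 Yellow fluorescence (Ex 488, Em 500-530) of Vif-coexpressing HeLa A3G-eYFP cells, scanned by Acumen cytometer, reports blocked A3G degradation. Cells plated at 700/well overnight at 37 deg C before compound addition, then a further overnight compound incubation at 37 deg C.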

[8] = system: Zika virus NS2B-NS3 protease; assay: Primary screen GU AMC qHTS for Zika virus inhibitors (AID 1347154);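 note: 0% = no-inhibitor control and -100% = no-enzyme control; nearly all actives have a fitted effect of over 70% in size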
Method in brief: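 Fluorogenic AMC-substrate cleavage by noncovalent NS2B-NS3 protease complex (25 nM, pH 8.0 Tris buffer with Tween 20) followed for 15 minutes at room temperature (~20% conversion). Percent inhibition from ex340/em450 signal change, fitted by 4-parameter Hill equation.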

[9] = AP1 Signaling Pathway (AID 357; active = well fitted curve in either direction with a large enough effect, not every such curve was filed as active;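 note: ME-180 reporter cells stimulated with EGF at its EC50 level; % is set by controls: 0 for no effect and ±100 for the full control effect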); conditions: ME-180 AP-1-bla reporter, EGF-induced, beta-lactamase ratio, 5 h
Method in brief: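 Beta-lactamase reporter under AP-1 response element, ME-180 background. Stimulus: EC50 EGF. Compound exposure 5 h, 37 °C. Detection: CCF4, 2.5 h RT, 460/530 nm. Values: AC50 from titration.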

[10] = Stat Signaling Pathway (AID 446; active = well fitted curve in either direction with a large enough effect, not every such curve was filed as active;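 note: ME-180 cervical cancer cells given 40 pM IL-6 alongside compound; SIE-controlled beta-lactamase reporter measured as 460/530 nm FRET emission ratio; % is set by controls: 0 for no effect and ±100 for the full control effect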); conditions: ME-180 (cervical carcinoma) SIE beta-lactamase reporter, IL-6 stimulated, 5 h
Method in brief: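 FRET read-out (405 nm excitation, 460/530 nm emission) of a beta-lactamase reporter under a STAT-inducible element in ME-180 cervical carcinoma cells. Cells with compound receive 40 pM IL-6 for 5 h. Values are normalised to AC90 stimulation and AC90 JAK-inhibitor controls.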

[11] = molecular target: Glucocorticoid receptor (Homo sapiens) (UniProt P04150); assay: GR-EFC Redistribution (AID 451; calls by dose curve; note: potency is the fitted concentration of half-maximal effect); conditions: CHO-K1 GR-EFC translocation, beta-gal luminescence, 2 h
Method in brief: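 Translocation of GR-ED fusion to nuclear EA restores b-gal, read by luminescence after 1 h room-temperature detection. Engineered CHO-K1 biosensor cells, 1,000/well, exposed 2 h at 37 C to titrations up to 46 uM final.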

[12] = molecular target: Guanine nucleotide-binding protein G(i) subunit alpha-1 (Homo sapiens) (UniProt P63096); assay: qHTS Assay for Inhibitors of RGS12 GoLoco Motif Activity (Green Fluorophore) (AID 879);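 note: 0% = labeled peptide with Gαi1 and full inhibition = labeled peptide alone without protein; negative values mean loss of peptide binding seen as reduced polarization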
Method in brief: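 A drop in FITC polarization marked displacement of the FITC-tagged RGS12 GoLoco peptide (10 nM) from Gαi1 (50 nM). Compounds were incubated 10 min at room temperature in Tris pH 7.5 buffer containing 150 mM NaCl, 0.1 mM GDP and 0.05% NP40; unlabeled peptide titration served as control.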

[13] = molecular target: Cytochrome P450 3A4 (Homo sapiens) (UniProt P08684); assay: qHTS Assay for Inhibitors and Substrates of Cytochrome P450 3A4 (AID 884); note: % is set by controls: 0 for no effect and ±100 for the full control effect; nearly all actives have a fitted effect of over 50% in size
Cytochrome P450 3A4 (Homo sapiens), sequence (P08684 whole entry, looked up): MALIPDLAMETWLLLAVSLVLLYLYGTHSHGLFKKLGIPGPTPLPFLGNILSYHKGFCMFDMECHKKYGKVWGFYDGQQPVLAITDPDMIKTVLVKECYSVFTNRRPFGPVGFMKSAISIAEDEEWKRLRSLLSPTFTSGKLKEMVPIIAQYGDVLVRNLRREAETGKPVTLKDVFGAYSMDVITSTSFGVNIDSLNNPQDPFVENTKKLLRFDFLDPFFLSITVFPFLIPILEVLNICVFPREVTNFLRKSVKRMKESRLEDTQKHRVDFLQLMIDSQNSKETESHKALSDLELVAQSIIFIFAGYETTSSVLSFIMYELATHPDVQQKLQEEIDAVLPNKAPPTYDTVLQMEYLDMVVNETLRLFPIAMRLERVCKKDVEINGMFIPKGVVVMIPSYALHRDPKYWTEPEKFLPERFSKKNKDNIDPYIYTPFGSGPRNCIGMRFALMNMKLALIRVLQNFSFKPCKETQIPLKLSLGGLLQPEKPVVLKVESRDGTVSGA
Method in brief: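 Luminescent readout of luciferin produced by CYP3A4 (20 nM) dealkylation of Luciferin-PPXE, 25 uM (its KM). NADPH-driven reaction ran 60 min at RT after 10 min compound preincubation; data scaled to 57 uM ketoconazole as 100% inhibition.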

[14] = molecular target: Cytochrome P450 2C19 (Homo sapiens) (UniProt P33261); assay: qHTS Assay for Inhibitors and Substrates of Cytochrome P450 2C19 (AID 899); note: % is set by controls: 0 for no effect and ±100 for the full control effect; nearly all actives have a fitted effect of over 60% in size
Cytochrome P450 2C19 (Homo sapiens), sequence (P33261 whole entry, looked up): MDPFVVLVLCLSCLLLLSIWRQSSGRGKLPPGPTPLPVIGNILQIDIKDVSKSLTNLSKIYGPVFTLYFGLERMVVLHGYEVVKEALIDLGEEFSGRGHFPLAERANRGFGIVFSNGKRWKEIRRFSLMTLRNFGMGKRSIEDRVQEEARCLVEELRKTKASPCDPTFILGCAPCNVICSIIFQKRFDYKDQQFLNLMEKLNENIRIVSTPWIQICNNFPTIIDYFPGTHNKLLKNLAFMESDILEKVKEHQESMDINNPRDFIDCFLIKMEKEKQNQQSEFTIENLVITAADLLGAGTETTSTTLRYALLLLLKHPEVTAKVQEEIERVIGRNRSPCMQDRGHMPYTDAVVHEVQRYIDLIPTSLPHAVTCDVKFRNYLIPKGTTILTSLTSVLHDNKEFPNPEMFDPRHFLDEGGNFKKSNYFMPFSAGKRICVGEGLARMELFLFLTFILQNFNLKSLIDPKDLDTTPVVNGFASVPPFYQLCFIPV
Method in brief: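 Reactions contain 5nM enzyme, 10uM Luciferin-H EGE (KM) and 50mM KPO4; compound preincubates 10 min at 37C, NADPH regeneration starts turnover for 60 min. Luminescence after detection reagent gives activity.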

[15] = molecular target: Pyruvate kinase (Leishmania mexicana) (UniProt Q27686); assay: qHTS Validation Assay for Inhibitors of Leishmania Mexicana Pyruvate Kinase (AID 945);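 note: 0% = DMSO only neutral control wells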
Method in brief: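 Purified LmPYK (E451W mutant, 0.2 nM) was incubated 1 h at room temperature with 0.5 mM PEP and 0.1 mM ADP in 50 mM imidazole pH 7.2, 50 mM KCl, 7 mM MgCl2; ATP formed was read by PKLight luminescence, normalized to DMSO wells.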

[16] = molecular target: Alpha-galactosidase A (Homo sapiens) (UniProt P06280); assay: Counterscreen for Glucocerebrosidase Inhibitors: qHTS Assay for Human alpha-Galactosidase at pH 4.5 (AID 992); note: 0% is about no effect
Method in brief: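 Fluorogenic 1536-well qHTS at pH 4.5 (citrate, Tween-20): 2 nM enzyme, 80 uM 4-MU-alpha-galactoside, 20 min room temperature, NaOH/glycine stop. Titration 0.7 nM to 77 uM, data normalized to no-enzyme and full-activity controls, Hill-fitted AC50.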

[17] = molecular target: alpha-glucosidase (Oryza sativa, rice) (UniProt Q653V4); assay: Counterscreen for Glucocerebrosidase Inhibitors: qHTS Assay for Rice alpha-Glucosidase at pH 5.0 (AID 997);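 note: 0% = full activity with enzyme and -100% = basal without enzyme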
Method in brief: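 Endpoint fluorogenic assay at pH 5.0: compounds (0.7 nM to 77 uM) titrated against 4 nM rice enzyme and 400 uM 4-MU-alpha-glucoside for 20 min at room temperature; NaOH/glycine stop, read ex 365/em 440 nm, Hill-fitted AC50.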

[18] = NFAT Signaling Pathway (AID 444; active = well fitted curve in either direction with a large enough effect, not every such curve was filed as active;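 note: carbachol stimulus at about its EC50 of 1 µM final; % is set by controls: 0 for no effect and ±100 for the full control effect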); conditions: Jurkat NFAT-bla M1, carbachol, beta-lactamase ratio, 5 h; at 17.2 µM (top of the series)
Method in brief: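 Read-out: CCF4 FRET ratio (460 nm/530 nm) after 1 h RT dye loading, used for %activity and AC50 from titration series. Cells: Jurkat NFAT-β-lactamase/M1 line, treated with compound plus 1 uM carbachol for 5 h, 37 °C.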

[19] = molecular target: Cytochrome P450 2D6 (Homo sapiens) (UniProt P10635); assay: qHTS Assay for Inhibitors and Substrates of Cytochrome P450 2D6 (AID 891); note: potency is the fitted concentration of half-maximal effect; nearly all actives have a fitted effect of over 60% in size
Cytochrome P450 2D6 (Homo sapiens), sequence (P10635 whole entry, looked up): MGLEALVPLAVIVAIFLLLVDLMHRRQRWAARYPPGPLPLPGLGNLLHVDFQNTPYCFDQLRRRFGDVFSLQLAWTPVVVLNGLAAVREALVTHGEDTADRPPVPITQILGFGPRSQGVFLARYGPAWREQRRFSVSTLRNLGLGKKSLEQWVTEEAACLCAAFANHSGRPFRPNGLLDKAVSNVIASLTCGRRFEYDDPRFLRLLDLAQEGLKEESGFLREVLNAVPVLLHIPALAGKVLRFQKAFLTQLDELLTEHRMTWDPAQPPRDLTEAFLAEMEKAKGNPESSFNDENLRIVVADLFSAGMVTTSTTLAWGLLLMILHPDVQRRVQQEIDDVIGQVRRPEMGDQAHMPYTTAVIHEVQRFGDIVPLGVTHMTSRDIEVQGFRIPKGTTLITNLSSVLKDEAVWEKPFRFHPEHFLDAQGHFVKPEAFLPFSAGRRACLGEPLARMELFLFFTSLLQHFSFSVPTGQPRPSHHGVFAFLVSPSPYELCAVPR
Method in brief: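 Luminescent read-out of luciferin formed by 5 nM human CYP2D6 demethylating 30 uM Luciferin-ME EGE (Km level) over 60 min at room temperature after NADPH regeneration addition. Data normalized to full inhibition by 1.43 uM quinidine.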

[20] = Primary qHTS for small molecule stabilizers of the endoplasmic reticulum resident proteome: Secreted ER Calcium Modulated Protein (SERCaMP) assay (AID 1508630); note: % is set by controls: 0 for no effect and ±100 for the full control effect
Method in brief: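 The SH-SY5Y reporter protocol was run at 3 concentrations up to 38.3 uM (primary) or 11 concentrations (follow-up): 16 h compound, 100 nM thapsigargin for 4 h, then extracellular luciferase luminescence.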

[21] = molecular target: Tyrosyl-DNA phosphodiesterase 1 (Homo sapiens) (UniProt Q9NUW8); assay: Confirmation Assay for Inhibitors of Tyrosyl-DNA Phosphodiesterase (TDP1) (AID 489007); conditions: recombinant human TDP1 enzymatic activity, dose-response; note: potency is the fitted concentration of half-maximal effect; nearly all actives have a fitted effect of over 40% in size
Method in brief: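 Loss of AlphaScreen signal reports Tdp1 cleavage of a dual-labelled DNA substrate. Conditions: 1 nM E. coli-derived enzyme, 15 nM substrate, 15 min compound preincubation, 5 min reaction, 10 min bead incubation, all at room temperature.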

[22] = molecular target: Cytochrome P450 2C9 (Homo sapiens) (UniProt P11712); assay: qHTS Assay for Inhibitors and Substrates of Cytochrome P450 2C9 (AID 883); note: % is set by controls: 0 for no effect and ±100 for the full control effect; nearly all actives have a fitted effect of over 60% in size
Method in brief: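 Turnover of Luciferin-H (100uM, KM) by 10nM human CYP2C9 was measured over 60 min at 37C with NADPH regeneration; inhibitors and some substrates reduce luminescence. Data normalized to sulphaphenazole 57uM.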

[23] = measured here: cell count channel max response
[24] = measured here: lipid channel max response

C[C@H](N)C(=O)O
-5.58%: max response [5, 24]
-6.7%: max response [5, 23]
inactive: Potency [1] | Potency [2] > 46 µM | Potency [3] | Potency [4] | activity change, negative = inhibition ([5]; at 57.5 µM (top of the series)) 1.23% | Potency [6] | Potency [7] | Potency [8]

Fc1ccc(C(c2ccc(F)cc2)N2CCN(C/C=C\c3ccccc3)CC2)cc1
-22.1%: max response [5, 24]
active: Potency [1] 15.8 µM
inactive: activity change, negative = inhibition ([9]; at 17.2 µM (top of the series)) -7.16% | activity change, negative = inhibition ([9]; at 38 µM (top of the series)) 2.24% | activity, negative = inhibition ([10]; at 17.2 µM (top of the series)) 10.1% | activity, negative = inhibition ([10]; at 38 µM (top of the series)) -6.11% | Potency [11] > 46 µM and > 20.6 µM | Potency [3] | Potency [4] | outcome [12] | Potency [13] | Potency [14] | Potency [15] | outcome [16] | outcome [17] | activity change, negative = inhibition ([5]; at 25.7 µM (top of the series)) -8.39% | Potency [8]
-13.5%: max response [5, 23]

CC(=O)Nc1ccc(OC[C@@H](O)CNC(C)C)cc1
active: Potency [19] 3.16 µM
-2.07% and -0.999%: max response [5, 23]
-5.59% and -8.67%: max response [5, 24]
inactive: activity change, negative = inhibition ([9]; at 17.2 µM (top of the series)) 5.39% | Potency [1] | activity change, negative = inhibition [18] -18.7% | activity, negative = inhibition ([10]; at 17.2 µM (top of the series)) 9.62% | Potency [2] > 20.6 µM and > 46 µM | Potency [11] > 20.6 µM and > 46 µM | Potency [3] | Potency [4] | activity change, negative = inhibition ([5]; at 25.7 µM (top of the series)) -2.39% | activity change, negative = inhibition ([5]; at 57.5 µM (top of the series)) -10.4% | Potency [6] | Potency [7] | Potency [8]

NC(N)=NCCC[C@@H](N)C(=O)O
inactive: Potency [13] | Potency [7] | Potency [8] | Potency [20]

Cc1nc(N=Nc2cc(S(=O)(=O)O)ccc2S(=O)(=O)O)c(COP(=O)(O)O)c(C=O)c1O
-2.46%: max response [5, 23]
inactive: Potency [1] | Potency [2] > 46 µM | Potency [11] > 46 µM | Potency [3] | Potency [4] | activity change, negative = inhibition ([5]; at 57.5 µM (top of the series)) -1.5% | Potency [7] | Potency [8]
active: Potency [21] 1 µM
-2.68%: max response [5, 24]

CCNCCCNCCCNCCCNCC
-26.1%: max response [5, 23]
inactive: Potency [1] | Potency [2] > 46 µM | Potency [11] > 46 µM | Potency [3] | Potency [4] | Potency [14] | activity change, negative = inhibition ([5]; at 57.5 µM (top of the series)) -4.07% | Potency [7] | Potency [8]
-12.2%: max response [5, 24]

CN(C)CCCSc1ccccc1NC(=O)/C=C\c1ccccc1
23.1%: max response [5, 24]
active: Potency [19] 0.316 µM
14.3%: max response [5, 23]
inactive: Potency [2] > 46 µM | Potency [11] > 46 µM | Potency [3] | Potency [22] | Potency [14] | activity change, negative = inhibition ([5]; at 57.5 µM (top of the series)) 4.73% | Potency [7] | Potency [8]

N#Cc1ccccc1OC[C@H](O)CNCCNC(=O)Nc1ccccc1
6.59%: max response [5, 23]
inactive: Potency [11] > 46 µM | Potency [3] | Potency [4] | activity change, negative = inhibition ([5]; at 57.5 µM (top of the series)) 0.479% | Potency [6] | Potency [7] | Potency [8]
10.2%: max response [5, 24]

Reference: PubChem BioAssay (NCATS)
